Measurements published in PMC6212790, “How bacterial xenogeneic silencer rok distinguishes foreign from self DNA in its resident genome”.
Whole data set: some 33,000 sequences, median “e-score” near -0.037, cut for the highest 2% near 0.34. For the sample, the highest values were picked, then their nearest neighbours and some sequences at random.

Molecular target: T1, GST-Rok (full length) (Bacillus subtilis subsp. subtilis str. …, UniProt O34857 1-191)
T1 sequence: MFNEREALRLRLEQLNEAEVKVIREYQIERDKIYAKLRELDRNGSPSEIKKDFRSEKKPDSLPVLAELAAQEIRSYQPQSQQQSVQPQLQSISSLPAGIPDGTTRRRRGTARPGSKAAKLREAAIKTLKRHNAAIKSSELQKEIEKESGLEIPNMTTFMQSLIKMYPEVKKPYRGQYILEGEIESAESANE
Experiment: protein binding microarray; Rok is a gene silencer of Bacillus subtilis; high values mean tight binding
Conditions: protein: recombinant; tags: GST (pTH5325, pDEST15-Magic modified); dsDNA, one strand shown
Summary of the method: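 Every oligonucleotide joins a 25-mer constant primer to a 35-mer variable part drawn from a de Bruijn sequence of order 10, so each non-palindromic 8-mer appears at least 32 times and each palindromic 8-mer 16 times. The preference for every 8-mer is reported as a unitless, rank-based enrichment score (E-score). This score spans 0.5 for the most favored 8-mer to −0.5 for the most disfavored.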

Row | Sequence | binding signal [E-score]
1 | CAGAAGCG | -0.142
2 | TACTATAA | 0.439
3 | TGATAAAA | 0.27
4 | ATCGAAAA | 0.0373
5 | GCATCGAC | 0.0744
6 | ATTCCTAC | 0.201
7 | ACAAGGAA | -0.0483
8 | CGTTGAAG | 0.0718
9 | CCAGCATA | -0.0442
10 | GGTGTCGA | -0.128
11 | ACTACTCA | 0.281
12 | TAGCGGAA | 0.245
13 | ACGAACCA | 0.000876
14 | CAACCGGC | -0.0977
15 | GAATAATA | 0.271
16 | GAGTTTCA | -0.16
17 | AGCCCAAC | -0.175
18 | ACCGGTAG | 0.374
19 | AGGTGAGC | -0.0616
20 | CGATGGAA | 0.0214
21 | GTTATGTA | 0.269
22 | ATAACAAT | 0.266

Row | Sequence | binding signal [E-score]
23 | ATTATAGG | 0.285
24 | AGAAAGTC | 0.121
25 | ACTTTTAT | 0.355
26 | CGAATATA | 0.321
27 | AACTACTT | 0.418
28 | AATACATT | 0.252
29 | TCCTACAA | 0.0302
30 | ACCGTCGA | 0.0177
31 | GTTAGATA | 0.241
32 | TGCTGAAA | -0.0464
33 | CTAAAGAG | 0.00604
34 | TCAACGAA | 0.0593
35 | ACGGACAC | -0.126
36 | TATACAAA | 0.402
37 | AATAATGG | 0.103
38 | GCAAATCA | 0.0652
39 | AGAGTGAA | -0.0866
40 | CCTATCAA | 0.161
41 | GCAGTAGA | 0.342
42 | GATAGTAC | 0.18
43 | AACTCAGG | 0.0467
44 | ACTCGGTC | -0.0736

Row | Sequence | binding signal [E-score]
45 | ACCAGTAT | 0.255
46 | AAAATACC | 0.373
47 | TCAACCAA | -0.0239
48 | AATTTACG | 0.292
49 | AGTAATAC | 0.26
50 | AACGTTAT | 0.216
51 | GTAACTAA | 0.304
52 | AGTACAAG | 0.217
53 | CTAGTTTA | 0.383
54 | GGTCGCAA | 0.0661
55 | ATAGATAT | 0.374
56 | GTAGAAGA | 0.247
57 | ACCAGCCG | 0.0494
58 | TACACATA | 0.315
59 | ACTGTACT | 0.209
60 | AGAGCTGC | -0.0428
61 | AATACTCA | 0.174
62 | CTTCTTTC | 0.0125
63 | AATAATAC | 0.332
64 | GAGCTACA | 0.0398
65 | AAATTATA | 0.413
66 | ATAGATTG | 0.316

Row | Sequence | binding signal [E-score]
67 | ACAACTAT | 0.33
68 | AACTAGGT | 0.361
69 | CGTTTGTC | -0.0759
70 | AAAATGTA | 0.287
71 | CCTCTAAC | -0.0188
72 | AAGTCGCC | -0.0852
73 | GATAGTAA | 0.406
74 | AATAATAA | 0.364
75 | AGATAGAA | 0.26
76 | AATATCTC | 0.203
77 | ATGGTGAG | -0.0135
78 | CCGACTAA | 0.0388
79 | GATTCTAC | 0.393
80 | ATTGTTTA | -0.087
81 | ACGAGTCC | -0.192
82 | GGAATATA | 0.366
83 | ACCTAGTA | 0.292
84 | ATAAATTC | 0.221
85 | AATACATA | 0.373
86 | AGTAGGAA | 0.231
